Assay outcomes: PubChem, several laboratories
WT yeast gro inh: growth inhibition of WT yeast, mitochondrial fusion screen; mitochondrial fusion phenotypic screen, WT strain; inhibition, % at 10 µM; actives 2.1% (n = 190,000); AID 1362; in the data active means inhibition above about 58%; tested in S. cerevisiae
Ins promoter up: MIN6 insulin promoter up-regulation; MIN6 insulin promoter-GFP reporter, high-content imaging; stronger effect = higher value; z-score at 5 µM; actives 0.3% (n = 190,000); AID 1625;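 active means z-score above 3 at 5 µM with at least 500 cells counted in the well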
L major viab: inhibitors of Leishmania major promastigote growth; Leishmania major promastigotes, resazurin fluorescence viability; inhibition, % at 10 µM; actives 9% (n = 200,000); in the data active means inhibition above about 50%;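 further: promastigotes grown with compound for 44 hours at 28 °C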
Autophagy HCS: alters autophagy in cells; MEF GFP-LC3 puncta imaging; test concentration mostly 10 µM; calls only at 10 µM (by protocol); actives 0.98% (n = 190,000); AID 463193;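 active means percentage of spot-positive cells more than 3 SD above its plate mean, without a fluorescence outlier flag or 80% toxicity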;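 further: spot-positive cell cutoff set from DMSO-treated cells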
INS promoter inh: TRM-6 insulin promoter activity inhibition; TRM-6 cells (human fetal islet line), insulin promoter-eGFP reporter, imaging; reporter expression induced with tamoxifen; inhibition, % at 2 µM; actives 0.9% (n = 130,000);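 active means inhibition above the mean plus 3 SD, with well images judged a real hit on visual review, cut at about 60% in these data, passing the limit was not always enough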
* hit, by the source's call; i = inactive; · = no result shown; + = active, no number. Sampled rows, rich in hits. Any-hit rate of the full collection: about 11%.

SMILES	WT yeast gro inh	Ins promoter up	L major viab	Autophagy HCS	INS promoter inh
COc1cccc2sc(/N=C/N(C)C)nc12	·	-0.28	·	·	·
CCOCCCNC(=O)CN1C(=O)/C(=C\c2ccc(C)cc2)Sc2ccccc21	22.2	-0.18	33.2	i	-37.0
Cc1cc(OCC(=O)NCCCN(C)C)cc(C)c1Br	-6.2	0.13	99.9*	i	64.3
CC(C)Oc1cccc(C(=O)C2CCCN(Cc3ccc4nonc4c3)C2)c1 (stereo unspecified)	29.9	1.62	83.4*	i	·
CCN(CC)S(=O)(=O)c1ccc(OC)c(NC(=O)c2cccc(C)c2[N+](=O)[O-])c1	-4.6	0.74	5.4	i	·
Cc1ccc(CN2CCN(Cc3ccc(Oc4ncccn4)cc3)CC2CCO)cc1 (stereo unspecified)	-12.2	-0.14	-7.0	i	·
CCOc1ccc(OCCCCNC(C)(C)C)cc1	3.6	0.06	98.1*	i	·
O=C(CCOc1ccccc1F)N1CCN(c2ccccc2O)CC1	4.2	-0.29	12.9	i	0.0
COc1ccccc1NC(=O)CN(C)S(=O)(=O)c1cc(C)ccc1OC	-23.3	-0.31	8.6	i	-43.3
CC(C)Cn1c(N)c(C(=O)CSc2nc3ccccc3n2C)c(=O)n(C)c1=O	12.9	-0.08	-3.8	i	13.8
Cc1ccc(NC(=O)C(=O)NCC2CCCO2)cc1 (stereo unspecified)	-5.3	-0.45	-4.8	i	·
CCN(c1ccc(NC(=O)CCNC(=O)c2ccco2)cc1)C(C)C	-8.6	-0.06	54.3*	i	-22.2
CC(=O)N(C)c1ccc(OCC(O)Cn2c3ccc(Cl)cc3c3cc(Cl)ccc32)cc1 (stereo unspecified)	77.2*	-0.19	35.1	i	-4.3
COc1ccc(NC(=O)CN(c2cc(C)cc(C)c2)S(=O)(=O)c2c(C)noc2C)cc1	18.5	0.6	-1.6	+	·
CC(C)(C)C1CCC(OCC(O)CN2CCCC2)CC1 (stereo unspecified)	8.0	0.71	99.8*	i	31.6
CC(C)CCc1noc(CN(C)CC2CCN(Cc3ccccc3)CC2)n1	11.4	-1.34	82.7*	i	·
CC(NC(=O)CN(c1cccc(C(F)(F)F)c1)S(=O)(=O)c1ccc(Cl)c([N+](=O)[O-])c1)c1ccccc1 (stereo unspecified)	7.4	-0.54	50.0*	i	-20.0
Cc1ccc(S(=O)(=O)N2CCN(C(=O)CCC(=O)N3CCc4ccccc43)CC2)cc1	10.7	-0.19	·	·	·
N#Cc1c(-c2ccccc2)cc(C2CC2)nc1SCC(=O)c1cccs1	24.8	2.13	2.4	+	34.5
CCCCCOc1ccc(Cl)cc1CN1CCOCC1	38.6	-0.73	79.6*	i	15.2
CC(=O)N[C@@H](C)C(=O)OC(C)C(=O)Nc1cccc([N+](=O)[O-])c1 (stereo partly specified)	-7.0	0.26	-1.2	i	-391.7
O=C1c2cccc3cccc(c23)C(=O)N1CC1CCN(CC(O)COCc2ccc3c(c2)OCO3)CC1 (stereo unspecified)	33.3	-1.17	90.5*	i	-5.7
O=C(CSc1nnc2n1CCCN2C(=S)Nc1ccc(Cl)cc1)c1ccccc1	65.3*	·	1.8	i	-33.3
CCCCNC(=O)CC(C(=O)N1CCc2ccccc21)n1ccnc1 (stereo unspecified)	·	·	88.2*	i	54.8
COc1ccc(/C=N/NC(=O)c2cccc(NC(=O)c3ccccc3Cl)c2)cc1OC	0.8	·	37.0	i	35.7
SMILES	WT yeast gro inh	Ins promoter up	L major viab	Autophagy HCS	INS promoter inh
CCc1ccc(C(=O)/C=C/c2ccc([N+](=O)[O-])o2)cc1	60.2*	0.16	100.5*	+	-160.0
CS(=O)(=O)N1CCN(C(=O)C(Sc2ccccc2)c2ccccc2)CC1 (stereo unspecified)	-8.7	-0.82	-1.9	i	0.0
CCc1nc(NCc2ccc3c(c2)OCO3)c2oc3ccccc3c2n1	1.6	-0.9	72.1*	i	29.7
CN(Cc1nc(-c2cnccn2)no1)CC1CCN(Cc2ccccc2)CC1	-3.6	0.38	91.1*	i	·
COC(=O)C1=C(C)N(c2ccc(Cl)cc2)/C(=C/c2cccs2)C1=O	15.0	-0.09	36.2	i	-16.9
O=C(O)c1ccccc1C(=O)N1CC=C(c2ccccc2)CC1	1.9	-2.08	89.8*	i	·
COc1ccccc1N1CCN(C(=O)c2cc(N3C(=O)C4C5CCC(C5)C4C3=O)ccc2Cl)CC1 (stereo unspecified)	-31.9	0.25	89.5*	i	27.0
N#Cc1cc2c(nc1SCC(=O)Nc1sc3c(c1C#N)CCC3)CCCC2	2.8	-0.72	55.4*	i	-11.6
CCOc1ccccc1NC(=S)N1CCN(c2nc(-c3ccc(F)cc3)cs2)CC1	24.8	-1.87	90.0*	i	-5.3
C=C(C)C1CC=C(C)/C(=N\NC(=O)CCC(=O)Nc2ccc(C)c(C)c2)C1 (stereo unspecified)	·	0.17	·	·	·
O=C(NCc1ccccc1Cl)c1cnccn1	74.9*	0.17	-5.2	i	5.9
N#Cc1ccc(C(c2nnnn2C2CCCC2)N2CCC(Cc3ccccc3)CC2)cc1 (stereo unspecified)	13.6	-0.57	0.8	i	-41.0
O=C(Oc1cccc2c(O)cccc12)c1ccccc1	60.5*	-0.42	12.8	i	·
Cc1ccc(CNC(=O)CSc2c3c(nc4cc(Cl)ccc24)CCCC3)o1	-8.1	0.14	44.1	i	50.0
O=C(Nc1ccc2c(c1)OCO2)c1n[nH]c(=O)c2ccccc12	·	-0.83	·	·	·
CSC(=S)N/N=C(\C)c1ccc(Br)cc1	67.7*	0.11	-2.9	i	·
N#CCCN(C(=O)Nc1ccc(Cl)c(Cl)c1)c1ccccc1	4.8	1.36	9.0	i	14.3
CCOP(=O)(OCC)c1nc(-c2ccc(Cl)cc2Cl)oc1N1CCOCC1	-11.1	-1.52	-0.7	i	-21.4
CN(C)S(=O)(=O)c1ccc(C(=O)Nc2nnc(-c3ccc4c(c3)CCCC4)o2)cc1	68.5*	-0.89	98.5*	i	·
COc1ccc(C(=O)NC(=S)Nc2ccc(S(N)(=O)=O)cc2)cc1	-2.3	0.55	-4.3	i	·
CCOc1cc(C)nc(NCCc2ccc(OC)c(OC)c2)n1	19.6	-0.14	3.7	i	5.7
COc1ccc(N/C(C)=C2/C(=O)C(=O)N(CCO)C2c2ccc([N+](=O)[O-])cc2)cc1 (stereo unspecified)	-0.1	-0.31	2.3	i	-37.9
Cc1cc(Cl)c(OCCCSc2nc(C)cc(=O)[nH]2)c(Br)c1	-1.9	·	-8.2	i	33.3
Cc1ccc(CN(Cc2cc3cccc(C)c3[nH]c2=O)C(=S)NCCCN(C)C)cc1	-2.8	·	61.8*	i	·
CC(C)NC(=O)/C(C#N)=C/c1cccc(NC(=O)c2ccccc2Cl)c1	49.6	-0.39	100.2*	i	48.0
SMILES	WT yeast gro inh	Ins promoter up	L major viab	Autophagy HCS	INS promoter inh
OC(COc1ccc2ccccc2c1)Cn1ccnc1 (stereo unspecified)	-1.3	1.06	97.9*	i	·
O=C(CN(C(=O)CCC(=O)Nc1nccs1)C1CCCC1)NCc1ccc2c(c1)OCO2	-13.3	0.31	-4.8	i	·
O=C(Nc1ccc(Cc2ccncc2)cc1)c1ccc(S(=O)(=O)N2CCCC2)cc1	0.6	-1.15	98.7*	i	-11.1
Cc1cc(C(=O)c2ccccc2)c(NC(=O)CN2CCOCC2)s1	-14.2	-0.58	32.0	i	-53.3
O=c1[nH]c2ccccc2nc1C(F)(F)F	·	1.1	·	·	·
ClC(Cl)(Cl)c1nc(N/N=C/c2ccncc2)c2ccccc2n1	17.1	-0.64	-4.0	i	-35.0
CC(=O)Nc1cccc(OCc2ccc(F)cc2)c1	5.0	-0.95	19.7	i	-141.2
COc1ccc2nc(C)cc(SCC(=O)N/N=C/c3ccc(O)cc3O)c2c1	-0.5	-0.71	97.9*	i	·
